The list is a sample of the results.
aSyn UTR act – Activators via SNCA 5'UTR binding, MLPCN. alpha-synuclein 5'UTR reporter, activators screen. activity score, % (tested at 7.5 µM), hits read low. hit rate 7.1% among 300,000; in the data active = activity score below about -60%
Of the large screens only hits and unclear results are named; the others gave an inactive call.

COc1ccc2cc(-c3ccon3)ccc2c1	aSyn UTR act -171.6
Cn1c(-c2nnn(-c3ccc(F)cc3)n2)cc2ccccc21	aSyn UTR act -156
CCCN1CCC(=O)N(CCSc2ccccc2)CC1	aSyn UTR act -115
Cc1cc(Cl)ccc1OCC(=O)Nc1cccnc1	aSyn UTR act -108
COc1cccc(/C=C/C(=O)Nc2cccc(C(C)=O)c2)c1OC	aSyn UTR act -126
CC(C)(C)c1csc(N/N=C/c2ccc(O)cc2)n1	aSyn UTR act -164.7
CSC(=S)N/N=C/c1ccc(N(C)C)cc1	aSyn UTR act -96
COc1ccccc1C(=O)Nc1nc2cc3c(cc2s1)OCO3	aSyn UTR act -122.1
O=C(Nc1cccnc1)c1ccc(N2CCCC2)c([N+](=O)[O-])c1	aSyn UTR act -87
CNc1nc(N/N=C/c2cc3c(cc2[N+](=O)[O-])OCO3)nc(Nc2ccccc2)n1	none
CCOC(=O)Nc1sc2c(c1C#N)CCCC2	aSyn UTR act -123.2
C=CCc1cccc(CNc2cnc3ccccc3c2)c1O	aSyn UTR act -94
COc1ccc(N(/N=C2\Sc3ccccc3C2=O)C(C)=O)cc1	aSyn UTR act -143
CCC1CCCCN1CCCNC(=O)Cn1c2ccccc2c2nc(=O)cc(C)n21 (stereo not drawn)	aSyn UTR act -138.9
S=c1nc(-c2ccc(Br)cc2)oc2c1CCCC2	aSyn UTR act -184
O=C(O)c1cccc(-c2nnn(Cc3ccccc3)n2)c1	aSyn UTR act -85
Cc1nc(NCCOc2ccccc2)sc1C(=O)Nc1ccccc1	aSyn UTR act -88
COc1ccc(-n2nc3cc(N)c(Br)cc3n2)cc1	aSyn UTR act -164
CCOC(=O)C(NC(=O)Nc1ncccn1)(Oc1ccccc1)C(F)(F)F (stereo not drawn)	aSyn UTR act -83
Nc1nc2ccccc2n1/N=C/c1ccc([N+](=O)[O-])s1	none
COc1ccc(NC(=O)COc2ccc(/C=N/O)cc2OC)cc1	aSyn UTR act -67
O=c1c(Br)c(N2CCOCC2)cnn1-c1ccccc1	aSyn UTR act -144
Cc1cc(N2CCOCC2)nc2cc(O)ccc12	aSyn UTR act -136
Cc1ccc(NC(=S)NCCc2ccccc2)nc1	aSyn UTR act -98.6
O=C(Nc1ccccc1F)n1ncc2cc(Cl)ccc21	aSyn UTR act -73
CSc1nc2ccc(NC(=O)C3CCCO3)cc2s1 (stereo not drawn)	aSyn UTR act -125
c1ccc2[nH]c(-c3cscn3)nc2c1	aSyn UTR act -99
CCOc1cc(/C=N/Nc2ccc(C(=O)O)cc2)ccc1OC(=O)c1ccccc1C	aSyn UTR act -90.6
O=C(CCN1C(=O)/C(=C/c2ccccc2Cl)SC1=S)N1CCCC1	aSyn UTR act -115
CC1=NN(C(N)=S)C(=O)C1N=Nc1cccc(Cl)c1 (stereo not drawn)	aSyn UTR act -86
CC(C)C(=O)Nc1cccc(NC(=S)NC(=O)c2cccs2)c1	aSyn UTR act -126
CCCc1ccc(-c2cc(NC(=O)CSc3nnc(N)s3)n(-c3ccccc3)n2)cc1	aSyn UTR act -146
Cc1ccc(NC(=O)CC2SCCNC2=O)cc1Cl (stereo not drawn)	aSyn UTR act -143
COC(=O)c1c(-c2ccc(F)cc2)csc1NC(=O)c1ccco1	aSyn UTR act -128.7
COc1ccc(-c2cc(C(=O)NCC(C)C)no2)cc1	aSyn UTR act -99
CC(=O)c1ccc(OCc2cc(C(=O)N(C)C3CCOC3)no2)cc1 (stereo not drawn)	aSyn UTR act -130
Cn1c(=NC(=O)C2=NNC(=O)CC2)sc2ccccc21	none
CSc1nc2sc3c(c2c(=O)[nH]1)CCC(C)C3 (stereo not drawn)	aSyn UTR act -151
Cc1cc(C)nc(N/N=C/c2ccccc2OCc2ccc(Cl)cc2)n1	aSyn UTR act -80.4
COc1cccc(C2=CC(c3ccc(N(C)C)cc3)n3ncnc3N2)c1 (stereo not drawn)	aSyn UTR act -71.5
CCOc1ccc(-n2nc3ccc(NC(=O)c4ccc5c(c4)OCCO5)cc3n2)cc1	none
Cc1cc(=O)oc2c(C(=O)/C=C\c3cccs3)c(O)ccc12	aSyn UTR act -89
COc1ccc(OCc2cc(C(=O)N(Cc3nccn3C)C(C)C)no2)c2ccccc12	aSyn UTR act -70
Cc1ccnc(Nc2nc(-c3c(C)nc4sccn34)cs2)c1	aSyn UTR act -103
Cc1ccnc(NC(=O)/C=C/c2cccs2)c1	aSyn UTR act -77
CCCNC(=O)Nc1nc2ccccc2s1	aSyn UTR act -118
CC(C)C(=O)Nc1ccc2nn(-c3ccc(F)cc3)nc2c1	aSyn UTR act -71
COc1cc(NC(=O)c2ccccc2)cc(OC)c1	aSyn UTR act -131
Cc1ccnc(NC(=O)Nc2ccc3c(c2)N(C)C(=O)CS3)c1	aSyn UTR act -96.9
CC(C)Oc1cccc(C(=O)NC2=NCCS2)c1	aSyn UTR act -96.1
O=C(NNC(=O)c1ccccc1O)c1ccc(Cl)cc1	aSyn UTR act -81
COC(=O)/C(=C1/Oc2ccc(C)cc2S1)C(F)(F)F	aSyn UTR act -152
CN(C)C(=O)c1cc(C(=O)c2ccc(F)cc2Cl)c[nH]1	aSyn UTR act -93
COc1ccc(Cl)c2c1[nH]c1nc(SCc3ccccn3)nnc12	aSyn UTR act -106
COc1cccc(NC(=O)/C=C/c2ccco2)c1	aSyn UTR act -158
CCC(C)c1ccc(NC(=O)c2cccs2)cc1 (stereo not drawn)	aSyn UTR act -71.0
CCOC(=O)c1c(C)nc2sc(C(=O)Nc3ccccc3)c(N)c2c1-c1ccc(OC)cc1	aSyn UTR act -190.9
Cc1ccccc1Nc1n[nH]c(C)c1[N+](=O)[O-]	aSyn UTR act -65
CCc1ccc(-c2nc(CSCC(=O)N3CCN(c4ccccn4)CC3)c(C)o2)cc1	none
CC1CCN(C(=O)CSCc2ccc(Cl)cc2)CC1	aSyn UTR act -95.5
CCN(CC)c1ccc(C(=O)OCC(=O)Nc2sccc2C#N)cc1	aSyn UTR act -176
COc1ccccc1OCCNC(=O)c1ccc2c(c1)CCC2	aSyn UTR act -138
COc1cc(/C=N/NC(=O)c2ccoc2C)ccc1O	aSyn UTR act -67
O=C(c1cc(-c2cccc(Cl)c2)on1)N1CCCC1	aSyn UTR act -182
COc1ccc(-c2nnc(NC(=O)C3CCCO3)s2)cc1 (stereo not drawn)	aSyn UTR act -112
CC(C)NC(=O)c1ccc2c3n(nc2c1)-c1ccccc1CO3	none
COc1ccccc1-c1ccc(SCc2ccccc2)nn1	aSyn UTR act -139.5
COc1ccc(/C=C/C(=O)NC2=NCCS2)cc1OC	aSyn UTR act -148
O=C(COc1ccc(F)cc1)c1c(O)cc(O)cc1O	aSyn UTR act -79
O=C(Nc1ccc2c(c1)OCCO2)c1ccc(Cl)c(Cl)c1	aSyn UTR act -130.9
CSc1nn(-c2ccc(C(=O)OCC(=O)NC(=O)NC(C)C)cc2)c(=S)s1	aSyn UTR act -69
CCN(CC)C(=O)C1CC(c2ccc(OC)cc2)=NO1 (stereo not drawn)	aSyn UTR act -103.2
Cn1c(NNC(=O)c2ccccc2F)cc(=O)n(C)c1=O	none
CCOc1ccc(C(=O)Nc2nnc(S(=O)(=O)N(C)Cc3ccco3)s2)cc1	aSyn UTR act -138.7
C/C(=N/OCc1ccc(Br)cc1)c1ccccn1	aSyn UTR act -123
CS(=O)(=O)c1ccc2nc(NC(=O)c3cc4ccccc4o3)sc2c1	aSyn UTR act -166.5
O=C(C[n+]1cn(C(F)F)c2ccccc21)c1ccc(OC(F)F)cc1	aSyn UTR act -128.5
O=C(Nc1cccc2ccccc12)c1ccc([N+](=O)[O-])o1	aSyn UTR act -179
CCC(C)NC(=O)Cc1c(C)c2cc3c(cc2oc1=O)OC(C)(C)CC3 (stereo not drawn)	aSyn UTR act -118
